PubChem BioAssay (Tox21)
Values joined by “and” are separate entries in the source; they are usually repeats but may differ in a detail not shown here. Equal values may be shown once. Records with an inconclusive call do not appear. Active and inactive are the calls of the source. Unless noted, calls come from the whole dose curve; as a rule, active = well fitted curve in the direction sought with a large enough effect in the repeat runs; inconclusive = weak or mixed curves; inactive = no such curve, though single readings can be large; an effect the other way counts as inactive or inconclusive.

Key:
[1] = molecular target: Estrogen receptor beta (Homo sapiens) (UniProt Q92731); assay: qHTS assay to identify small molecule agonists of the estrogen receptor beta (ER-beta) signaling pathway (AID 1259377; active = well fitted activation curve with a large enough effect in the signal ratio in the repeat runs, not every such curve was filed as active; the % refers to the signal ratio; note: potency is the fitted concentration of half-maximal effect)
Estrogen receptor beta (Homo sapiens), sequence (Q92731 whole entry, looked up): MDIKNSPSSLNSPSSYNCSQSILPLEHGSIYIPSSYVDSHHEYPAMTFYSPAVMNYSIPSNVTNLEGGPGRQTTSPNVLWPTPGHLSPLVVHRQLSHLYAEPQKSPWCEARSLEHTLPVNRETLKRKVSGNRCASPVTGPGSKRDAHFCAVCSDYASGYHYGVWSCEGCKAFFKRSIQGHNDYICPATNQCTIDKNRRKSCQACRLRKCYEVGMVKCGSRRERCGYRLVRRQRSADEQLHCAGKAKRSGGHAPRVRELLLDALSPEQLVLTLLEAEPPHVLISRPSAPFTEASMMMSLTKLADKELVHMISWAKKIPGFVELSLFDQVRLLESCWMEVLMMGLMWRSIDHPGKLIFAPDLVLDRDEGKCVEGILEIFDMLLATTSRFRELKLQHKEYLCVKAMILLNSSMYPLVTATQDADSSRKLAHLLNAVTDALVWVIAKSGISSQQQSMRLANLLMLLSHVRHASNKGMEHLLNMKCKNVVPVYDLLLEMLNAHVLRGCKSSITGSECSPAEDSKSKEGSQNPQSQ
How it was run: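 In HEK293T cells bearing a UAS-beta-lactamase reporter under ER-beta control, DMSO-delivered compounds were incubated for 16 hr at 37C. Activity was detected as fluorescence 2 hours after LiveBLAzer B/G FRET substrate addition.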

[2] = molecular target: Estrogen receptor beta (Homo sapiens) (UniProt Q92731); assay: qHTS assay to identify small molecule antagonists of the estrogen receptor beta (ER-beta) signaling pathway (AID 1259378; active = well fitted inhibition curve with a large enough effect in the signal ratio in the repeat runs, not every such curve was filed as active; the % refers to the signal ratio)
How it was run: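 ER-beta-UAS-bla HEK293T cells in 2% charcoal-stripped FBS medium treated with compound plus 1nM final 17-beta-estradiol for 16 hr at 37C. Beta-lactamase reporter read by FRET substrate fluorescence after 2 hours at room temperature.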

[3] = qHTS assay to identify small molecule agonists of the androgen receptor (AR) signaling pathway in the presence of an antagonist - cell viability counter screen (AID 1259379); note: nearly all actives have a fitted effect of over 25% in size; note: potency is the fitted concentration of half-maximal effect
How it was run: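 In MDA-kb2 cells (human breast carcinoma, MMTV-luciferase), compounds at 15 concentrations plus 3.0uM nilutamide; 16 hr, 37C, 0% CO2; CellTiter-Fluor fluorescence read for viability.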

[4] = qHTS assay to identify small molecule agonists of the estrogen receptor beta (ER-beta) signaling pathway - cell viability counter screen (AID 1259380); note: nearly all actives have a fitted effect of over 30% in size; note: potency is the fitted concentration of half-maximal effect
How it was run: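 Viability of ER-beta-UAS-bla HEK293T cells was determined by CellTiter-Glo luminescence following 16 hr treatment with test compounds at 37C.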

[5] = molecular target: Estrogen receptor (Homo sapiens) (UniProt P03372); assay: qHTS assay to identify small molecule agonists of the estrogen receptor alpha (ER-alpha) signaling pathway in the presence of an antagonist (AID 1259383; calls by dose curve; note: top concentration of the series differs between compounds; nearly all actives have a fitted effect of over 15% in size)
Estrogen receptor (Homo sapiens), sequence (P03372 whole entry, looked up): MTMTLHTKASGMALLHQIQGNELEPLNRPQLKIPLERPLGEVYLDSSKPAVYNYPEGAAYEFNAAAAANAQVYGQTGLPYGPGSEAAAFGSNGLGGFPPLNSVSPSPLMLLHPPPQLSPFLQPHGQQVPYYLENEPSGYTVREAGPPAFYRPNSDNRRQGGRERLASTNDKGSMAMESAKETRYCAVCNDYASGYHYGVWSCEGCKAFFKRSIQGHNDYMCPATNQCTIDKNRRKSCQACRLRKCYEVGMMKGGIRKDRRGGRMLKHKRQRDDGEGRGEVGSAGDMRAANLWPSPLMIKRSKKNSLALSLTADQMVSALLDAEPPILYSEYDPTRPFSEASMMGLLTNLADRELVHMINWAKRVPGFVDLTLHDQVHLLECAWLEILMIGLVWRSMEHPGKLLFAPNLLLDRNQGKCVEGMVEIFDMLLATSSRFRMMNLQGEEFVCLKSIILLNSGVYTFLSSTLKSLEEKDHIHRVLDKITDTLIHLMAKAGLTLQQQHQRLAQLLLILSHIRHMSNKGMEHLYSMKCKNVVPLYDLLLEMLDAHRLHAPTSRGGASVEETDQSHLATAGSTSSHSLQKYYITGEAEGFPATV
How it was run: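 In VM7Luc4E2 cells, 4,000 per well, compounds at 15 concentrations were co-incubated 22hr at 37C with 10.0nM final ICI-182,780. Luminescence from the stably transfected 4×ERE-luciferase reporter was recorded 30min after ONE-Glo addition.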

[6] = qHTS assay to identify small molecule agonists or antagonists of the thyroid stimulating hormone receptor (TSHR) signaling pathway - wild type cell line counter screen (AID 1259384; calls by dose curve)
How it was run: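 Wild-type Hek293 cells, 800/well, 18 h at 37C, then compound with Ro20-1724 for 30 min RT. cAMP by HTRF (cAMP-d2/anti-cAMP cryptate), 1 h RT, fluorescence read. 15 concentrations, triplicates.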

[7] = molecular target: Thyrotropin receptor (Homo sapiens) (UniProt P16473); assay: qHTS assay to identify small molecule antagonists of the thyroid stimulating hormone receptor (TSHR) signaling pathway (AID 1259385; calls by dose curve; note: nearly all actives have a fitted effect of over 20% in size; note: potency is the fitted concentration of half-maximal effect)
Thyrotropin receptor (Homo sapiens), sequence (P16473 whole entry, looked up): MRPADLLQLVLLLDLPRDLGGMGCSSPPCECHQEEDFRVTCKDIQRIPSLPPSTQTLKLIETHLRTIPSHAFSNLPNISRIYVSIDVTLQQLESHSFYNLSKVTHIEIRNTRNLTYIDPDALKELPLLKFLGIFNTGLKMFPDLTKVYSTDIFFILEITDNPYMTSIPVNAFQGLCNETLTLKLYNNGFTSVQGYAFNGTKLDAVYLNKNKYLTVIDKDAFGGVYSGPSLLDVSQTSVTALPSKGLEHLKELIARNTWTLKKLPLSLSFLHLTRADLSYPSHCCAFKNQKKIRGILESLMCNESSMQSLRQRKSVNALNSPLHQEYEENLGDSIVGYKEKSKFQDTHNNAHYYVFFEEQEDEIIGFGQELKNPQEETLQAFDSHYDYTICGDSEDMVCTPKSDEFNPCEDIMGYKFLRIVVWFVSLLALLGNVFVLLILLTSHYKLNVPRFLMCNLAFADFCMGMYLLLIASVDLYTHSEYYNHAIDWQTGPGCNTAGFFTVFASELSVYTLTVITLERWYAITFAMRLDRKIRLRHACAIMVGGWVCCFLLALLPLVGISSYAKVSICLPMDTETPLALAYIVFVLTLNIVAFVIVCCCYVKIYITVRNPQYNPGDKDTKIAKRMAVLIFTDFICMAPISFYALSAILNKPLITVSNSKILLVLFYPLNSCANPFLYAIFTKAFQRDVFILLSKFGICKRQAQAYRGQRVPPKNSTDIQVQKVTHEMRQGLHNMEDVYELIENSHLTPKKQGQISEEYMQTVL
How it was run: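 TSHR-HEK293 cells (800/well) plated 18 h, then compounds with Ro20-1724 and TSH at 1.5 ng/mL final, 30 min at room temperature. cAMP quantified by HTRF (cAMP-d2/anti-cAMP-cryptate, 1 h); 15 concentrations in triplicate.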

[8] = qHTS assay to identify small molecule antagonists of the sonic hedgehog signaling (Shh) pathway (AID 1259369; calls by dose curve; note: nearly all actives have a fitted effect of over 45% in size)
How it was run: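 Screening used 3T3Gli1-Luc cells at 2,000 per well, compounds delivered in DMSO, and conditioned medium as agonist stimulus; plates incubated 24hr at 37 C and 5% CO2 before a 30min luciferase step.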

[9] = molecular target: Androgen receptor (Homo sapiens) (UniProt P10275); assay: qHTS assay to identify small molecule agonists of the androgen receptor (AR) signaling pathway in the presence of an antagonist (AID 1259381; calls by dose curve; note: nearly all actives have a fitted effect of over 15% in size)
Androgen receptor (Homo sapiens), sequence (P10275 whole entry, looked up): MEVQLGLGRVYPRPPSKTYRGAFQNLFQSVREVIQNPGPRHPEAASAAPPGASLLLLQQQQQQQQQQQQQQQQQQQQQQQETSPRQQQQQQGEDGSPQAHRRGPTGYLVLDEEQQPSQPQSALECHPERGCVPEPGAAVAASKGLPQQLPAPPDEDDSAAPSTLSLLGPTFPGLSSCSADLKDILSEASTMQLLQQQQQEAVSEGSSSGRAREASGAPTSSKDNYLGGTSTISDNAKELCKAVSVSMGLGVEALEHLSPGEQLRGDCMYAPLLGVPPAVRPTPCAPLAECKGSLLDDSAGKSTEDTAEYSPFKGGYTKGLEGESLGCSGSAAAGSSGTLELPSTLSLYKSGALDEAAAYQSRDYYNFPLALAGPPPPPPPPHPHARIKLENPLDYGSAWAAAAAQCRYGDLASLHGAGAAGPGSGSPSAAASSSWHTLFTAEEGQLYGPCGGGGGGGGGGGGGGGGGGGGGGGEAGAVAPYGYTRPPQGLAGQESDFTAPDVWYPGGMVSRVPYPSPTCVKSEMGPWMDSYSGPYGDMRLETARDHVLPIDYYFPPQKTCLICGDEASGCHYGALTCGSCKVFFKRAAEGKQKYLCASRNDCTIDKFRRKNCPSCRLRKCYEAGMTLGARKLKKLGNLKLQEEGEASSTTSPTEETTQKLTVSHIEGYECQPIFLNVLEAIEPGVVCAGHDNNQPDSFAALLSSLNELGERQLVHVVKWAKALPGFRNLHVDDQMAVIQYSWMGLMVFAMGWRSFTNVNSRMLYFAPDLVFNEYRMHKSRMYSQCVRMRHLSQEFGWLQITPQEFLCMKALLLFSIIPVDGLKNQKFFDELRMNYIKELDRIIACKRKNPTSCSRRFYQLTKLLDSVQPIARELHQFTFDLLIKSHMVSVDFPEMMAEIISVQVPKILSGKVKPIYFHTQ
How it was run: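 Here, 15-concentration compound series were pin-transferred onto MDA-kb2 MMTV-luciferase cells already dosed with nilutamide (3.0uM final). After 16hr at 37C, ONE-Glo was added and luminescence read 30min later at room temperature.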

[10] = qHTS assay to identify small molecule antagonists of the estrogen receptor beta (ER-beta) signaling pathway - cell viability counter screen (AID 1259382); note: nearly all actives have a fitted effect of over 55% in size; note: potency is the fitted concentration of half-maximal effect
How it was run: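 Tox21 10K library tested in qHTS format on ER-beta-bla HEK293T cells stimulated with 1nM E2; 16 hr treatment at 37C. Same-well CellTiter-Glo luminescence served as the cell viability measure.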

Measured: Potency

CCCCC(CC)CO[N+](=O)[O-] (stereo not given)
not listed: [8] | [9] | [10]
inactive: all other assays above

Nc1ccccc1C(=O)OCCc1ccccc1
inactive: [8] | [7]

CN1C(=O)CN=C(c2ccccc2)c2cc([N+](=O)[O-])ccc21
inactive: [3] | [4] | [9] | [10] | [6] | [7]

COC1=CC(=O)O[C@@H](/C=C/c2ccc3c(c2)OCO3)C1
inactive: [3] | [10] | [6] | [7]

N#CC(C#N)=C(C#N)C#N
inactive: [1] | [2] | [10] | [5] | [6]

C[C@H](N)[C@H](O)c1ccc(O)c(O)c1
inactive: [1] | [3] | [10] | [5]

COc1cc(C[C@@H](C)N)c(OC)cc1Br
inactive: [3] | [5] | [6] | [7]
active: [4] 35.3 µM

CC(Cc1ccccc1)NCc1ccccc1Cl (stereo not given)
inactive: [3] | [10] | [5] | [6] | [7]

CCOP(=S)(OCC)SCSc1cc(Cl)ccc1Cl
inactive: [3] | [4] | [10] | [7]

O=C(O)c1cc(I)cc(I)c1I
inactive: [4] | [10] | [5] | [6] | [7]

CC(=O)OC(c1ccccc1)C(Cl)(Cl)Cl (stereo not given)
inactive: [4] | [5] | [6]

CC(Oc1cc(Cl)c(Cl)cc1Cl)C(=O)O (stereo not given)
inactive: [1] | [5] | [7]

C[Si](Cn1cncn1)(c1ccc(F)cc1)c1ccc(F)cc1
inactive: [1] | [3] | [10] | [7]

COc1ccc(C(O)(c2cncnc2)C2CC2)cc1 (stereo not given)
inactive: [1] | [2] | [4] | [10] | [6] | [7]

CCOc1cccc(C2(N3CCN(c4ccccc4)CC3)CCC(C)CC2)c1 (stereo not given)
inactive: [3] | [4] | [10] | [6] | [7]

CN(C)c1ccc(N=O)cc1
inactive: [1]
active: [3] 43.4 µM and 43.3 µM | [4] 3.87 µM and 15.4 µM

CC(C)[C@@H](C(=O)O[C@@H](C#N)c1cccc(Oc2ccccc2)c1)c1ccc(Cl)cc1
inactive: [1] | [10] | [7]

Nc1cccc2ccccc12
inactive: [4] | [10] | [5] | [6] | [7]

COc1cc(CC#N)cc(OC)c1OC
not listed: [2] | [8]
inactive: all other assays above

O=CC=O
not listed: [1] | [8] | [10]
inactive: all other assays above

CC(Oc1cccc(Cl)c1)C(=O)O (stereo not given)
inactive: [2] | [4] | [10] | [6] | [7]

O=C(NC(=O)c1cc(F)c(F)cc1Cl)Nc1cc(F)ccc1N1CCC(C(=O)O)CC1
inactive: [3] | [4] | [10] | [6] | [7]

OCC1CO1 (stereo not given)
inactive: [3] | [10] | [5]

C[N+]1(CCF)[C@@H]2CC[C@H]1CC(OC(=O)C(O)(c1ccccc1)c1ccccc1)C2 (stereo not given in full)
inactive: [3] | [4] | [6] | [7]

CC(C)(C)CC(C)(C)c1ccc(O)cc1
inactive: [3] | [9] | [6] | [7]
active: [4] 30.6 µM and 33.5 µM | [10] 57.7 µM and 33.5 µM

CC(CC(C(N)=O)(c1ccccc1)c1ccccc1)N(C)C (stereo not given)
inactive: [3] | [4] | [9] | [6] | [7]

CCCCCl
inactive: [3] | [4] | [10] | [6] | [7]

CCN(C(C)=O)c1cccc(-c2ccnc3c(C#N)cnn23)c1
inactive: [3] | [4] | [10] | [5] | [7]

CCOC(=O)c1cncn1C(C)c1ccccc1 (stereo not given)
inactive: [3] | [4] | [10] | [6] | [7]

CN1CC[C@]23c4c5ccc(O)c4O[C@H]2[C@@H](O)C=C[C@H]3[C@H]1C5
inactive: [3] | [4] | [9] | [10] | [6] | [7]

CN1CC[C@]23c4c5ccc(O)c4O[C@H]2[C@@H](O)CC[C@H]3[C@H]1C5
inactive: [1] | [3] | [4] | [10]

O=[N+]([O-])/C=C/c1ccccc1
inactive: [10]
active: [3] 44 µM and 68.6 µM | [7] 27.8 µM and 21.7 µM

C[C@]12CC[C@H]3[C@@H](CCC4=CC(=O)CC[C@@H]43)[C@@H]1CC[C@@H]2OC(=O)CCc1ccccc1
active: [1] 3.35 µM
inactive: [4] | [7]

C#C[C@]1(O)CC[C@H]2[C@@H]3CCC4=CC(=O)CCC4=C3C=C[C@@]21CC
inactive: [3] | [6] | [7]

CC(C)(C)NCC(O)c1cc(Cl)c(N)c(C(F)(F)F)c1 (stereo not given)
inactive: [1] | [3] | [4] | [9] | [5] | [7]

OC[P+](CO)(CO)CO
inactive: [4] | [10] | [7]

CCc1cnc(C2=NC(C)(C(C)C)C(=O)N2)c(C(=O)O)c1 (stereo not given)
inactive: [3] | [4] | [10] | [6] | [7]

OCCSSCCO
inactive: [3] | [4] | [5]

C[C@H]1[C@@H]2Cc3ccc(O)cc3[C@@]1(C)CCN2C
inactive: [1] | [2] | [4] | [10] | [6] | [7]

O=C1NC(=O)C(=O)C(=O)N1
inactive: [3] | [4] | [10] | [5] | [6] | [7]

CCOC(=O)c1cn2nc(OP(=S)(OCC)OCC)cc2nc1C
inactive: [1] | [3] | [4] | [10] | [5]
